Hits are enriched below; roughly 32% of the tested compounds scored in any of these assays.
CYP2C9 inhib = inhibitors of human CYP2C9 | CYP2C9 Supersomes, luciferin-H conversion, luminescence | inhibition, % at 5 µM | hit rate 20% among 96,000 | AID 777;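 active means blocking of liver enzyme CYP2C9 beyond about 50% at 5 µM, limit read from the data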
CYP2C9 act = activators of human CYP2C9; P11712; recombinant CYP2C9, luciferin-H conversion, luminescence; stronger effect = higher value; factor 1 = untreated enzyme, 0 = blocked; activation factor at 5 µM; hit rate 1.4% among 96,000;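 active means activation factor of 2 or more for CYP2C9 at a 5 µM dose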;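 further: 0 = sulfaphenazole-blocked wells and 1 = vehicle-only wells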
CYP2C19 inh = blocks human cytochrome P450 2C19; inhibition, % at 5 µM; hit rate 21% among 96,000; CYP2C19 Supersomes, luciferin-H EGE luminescence, 30 min; AID 778; P33261;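 active means CYP2C19 inhibition above a set limit at 5 µM in the primary screen, cut at about 50% in these data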;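 further: plate controls were negative control wells for no effect and 2.5 mM tranylcypromine positive control for full effect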
Target sequence (P33261 whole entry, looked up): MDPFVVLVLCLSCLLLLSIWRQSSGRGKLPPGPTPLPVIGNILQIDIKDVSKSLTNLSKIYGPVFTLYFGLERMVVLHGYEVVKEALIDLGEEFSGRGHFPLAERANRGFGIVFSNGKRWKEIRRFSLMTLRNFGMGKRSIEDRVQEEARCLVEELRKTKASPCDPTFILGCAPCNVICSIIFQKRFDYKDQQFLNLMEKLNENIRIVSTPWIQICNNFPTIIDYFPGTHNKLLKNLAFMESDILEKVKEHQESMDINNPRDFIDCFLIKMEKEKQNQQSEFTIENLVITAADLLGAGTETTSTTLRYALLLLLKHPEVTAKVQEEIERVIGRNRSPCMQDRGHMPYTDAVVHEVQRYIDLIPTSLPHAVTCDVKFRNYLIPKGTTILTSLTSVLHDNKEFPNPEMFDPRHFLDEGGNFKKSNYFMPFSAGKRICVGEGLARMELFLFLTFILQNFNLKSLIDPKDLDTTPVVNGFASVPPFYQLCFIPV
PostGolgi ctrl = yeast control strain growth, post-Golgi counter-screen; inhibition, % at 10 µM; hit rate 5% among 98,000; AID 738; efflux-deficient yeast background strain, growth absorbance A615, 16 h
PostGolgi yeast = growth inhibition of a yeast mutant, post-Golgi transport screen; post-Golgi transport phenotypic cell assay; inhibition, % at 10 µM; hit rate 0.9% among 98,000;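 further: yeast cells grown in 1536-well plates; yeast grown about 18 h at 30C before absorbance read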
CYP2C19 act = cytochrome P450 2C19 (human) activation. P33261. recombinant CYP2C19, luciferin-H EGE luminescence; stronger effect = higher value; 0 = fully inhibited enzyme, 1 = untreated enzyme. activation factor at 5 µM. 96,000 tested, under 10 active. AID 1025;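 active means activation factor of at least 2 at 5 µM in the primary screen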;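 further: 0 = wells with 2.5 mM tranylcypromine and 1 = vehicle-only wells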
Active calls of the source: *; . = not tested or not shown. Unless noted, no stated cut-off is given here; in the data, active means inhibition above about 30%; inactive means the rest.

SMILES	CYP2C9 inhib	CYP2C9 act	CYP2C19 inh	PostGolgi ctrl	PostGolgi yeast	CYP2C19 act
COc1ccc(C(C)=O)cc1COC(=O)c1cccc(N(C)C)c1	79*	0.2	72*	15	-4	0.3
O=[N+]([O-])c1ccc([C@H](O)[C@H](CO)N=Cc2ccccc2O)cc1	18	0.8	-20	-1	3	1.2
O=C(NCCc1ccccc1)C(=O)NCC1CCCO1 (centres undefined)	6	0.9	12	12	-10	0.9
Cc1ccc(CSc2nc3c(c(=O)[nH]c(=O)n3C)n2CCC(C)C)cc1	75*	0.3	61*	41*	2	0.4
Nc1cc(-c2ccc(Cl)cc2)nn1S(=O)(=O)c1ccccc1	83*	0.2	64*	14	-6	0.4
CNC(=S)N1C2CCC1CC(NC(=O)NC13CC4CC(CC(C4)C1)C3)C2 (centres undefined)	-14	1.1	-2	5	9	1
CC(C)CC(=O)N1CCN(S(=O)(=O)c2ccc3ccccc3c2)CC1	-92	1.9	96*	10	12	0
COc1ccc(/C=N/Nc2ncnc3scc(-c4ccccc4)c23)cc1OC	-16	1.2	19	18	1	0.8
CCOC(=O)C1CCN(CC(=O)Nc2c(C(=O)OC)[nH]c3ccc(Cl)cc23)CC1	45	0.5	73*	10	3	0.3
CCCCNC(=O)c1onc(CCl)c1C(=O)OC	-8	1.1	15	-13	-5	0.8
CCOc1cc(C2C(C(=O)N3CCCCC3)=C(C)NC3=C2C(=O)CCC3)cc(Br)c1O (centres undefined)	-2	1	6	0	2	0.9
COC(=O)c1[nH]c2cc(C)ccc2c1NC(=O)CN1CCc2cc(OC)c(OC)cc2C1	49	0.5	51*	17	10	0.5
O=C(COc1ccccc1CNCc1ccccc1)Nc1ccccc1	45	0.6	93*	1	-5	0.1
COc1ccc(C2NC(=S)N(c3ccccc3)C(C)=C2C(=O)Nc2ccccc2)cc1 (centres undefined)	17	0.8	29	12	-5	0.7
COc1ccc(C)cc1S(=O)(=O)N1CCN(S(=O)(=O)c2cc(C)ccc2OC)C(C)C1 (centres undefined)	99*	0	100*	5	-7	0
COc1ccc(S(=O)(=O)Nc2cc(C)ccn2)cc1	-13	1.1	34	4	1	0.7
CC(C(=O)OCC(=O)Nc1ncc(Cl)cc1Cl)N1C(=O)c2ccccc2C1=O (centres undefined)	5	0.9	9	6	1	0.9
CCOC(=O)C1=C(C)NC2=C(C(=O)c3ccccc32)C1c1cccnc1 (centres undefined)	-1	1	11	11	2	0.9
CC(Sc1ncc(C#N)c(N)n1)C(=O)Nc1ccccc1 (centres undefined)	6	0.9	24	18	-3	0.8
Cc1cc(NC(=O)CSc2nc(C(C)C)nc3sc(C)c(C)c23)no1	54*	0.5	18	8	-2	0.8
O=C(NCCc1ccccn1)C1CC(=O)N(Cc2ccccc2Cl)C1 (centres undefined)	-34	1.3	68*	1	-2	0.3
Cn1ncc(C#N)c1/N=C/N1CCCC1	1	1	-2	8	-11	1
Cc1ccc2[nH]c(=O)c(CN(CC3CCCO3)S(=O)(=O)c3c(C)ccc4nsnc34)cc2c1 (centres undefined)	52*	0.5	29	32*	1	0.7
CCc1ccccc1N(CC(=O)N/N=C/c1ccc(OC(=O)OC)c(OC)c1)S(C)(=O)=O	50*	0.5	30	16	-4	0.7
CC(C)C1Cc2[nH]c(=O)c(C(=O)O)cc2CO1 (centres undefined)	21	0.8	-15	6	6	1.1
SMILES	CYP2C9 inhib	CYP2C9 act	CYP2C19 inh	PostGolgi ctrl	PostGolgi yeast	CYP2C19 act
CN(C)c1cccc(C(=O)OCc2cc(=O)oc3cc(O)ccc23)c1	79*	0.2	57*	15	13	0.4
O=C(COC(=O)C12CC3CC(CC(C3)C1)C2)Nc1ncc(Cl)cc1Cl	17	0.8	79*	21	-2	0.2
COc1cccc(CN2C(=O)CN(C3CCCCC3)C(=O)C2c2ccc(F)cc2)c1 (centres undefined)	46	0.5	16	24	11	0.8
CCN(CC)c1ccc(-c2c(C#N)c(N)nc(OC)c2C#N)cc1	54*	0.5	3	9	8	1
CCOC(=O)c1ccc2c(c1)nc(C1CCN(S(=O)(=O)c3cccs3)CC1)n2CC	87*	0.1	84*	11	-3	0.2
CCOc1cc(C(=O)CCC(=O)OCC(=O)N2c3ccccc3NC(=O)C2(C)C)ccc1O	12	0.9	30	-5	5	0.7
COc1ccc(/C=C(/C(=O)Nc2ccccc2C(=O)N2CCCC2)c2ccccc2)cc1	6	0.9	40	36*	2	0.6
